Unmarked numbers belong to inactive results. Results filed as inconclusive are left out. Activity calls are given as the source filed them. Unless noted, calls come from the whole dose curve.

The nature of test [1]: Nuclear factor erythroid 2-related factor 2/antioxidant responsive element (Nrf2/ARE) small molecule agonists: qHTS cell viability counter screen in human keratinocytes (AID 1919968; active = well fitted curve in the direction sought with a large enough effect in the repeat runs; an effect the other way counts as inactive or inconclusive; note: nearly all actives have a fitted effect of over 55% in size). The essentials: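 Cells of the KeratinoSens line were plated at 1,500 per well and left for 5 h before compound transfer from DMSO stocks. After a 23 h incubation (37 C, 5% CO2), CellTiter-Fluor was added. Signal was taken as fluorescence intensity 1 h later.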
In general terms: In qHTS, concentration-response curves come from the screen itself.

A short description of test [2]: Nuclear factor erythroid 2-related factor 2/antioxidant responsive element (Nrf2/ARE) small molecule agonists: luciferase reporter gene qHTS assay in human keratinocytes (AID 1919969). Note: nearly all actives have a fitted effect of over 35% in size.
Test [3] deals with Gonadotropin-releasing hormone receptor (Homo sapiens) (UniProt P30968). Kind of test: Human gonadotropin-releasing hormone receptor (GnRHR) small molecule agonists, calcium flux assay in GnRHR-HEK293 cells (AID 1920063). Note: nearly all actives have a fitted effect of over 35% in size. In a few lines: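 Compounds dissolved in DMSO are pin-transferred onto dye-loaded GnRHR-HEK293 cells, which were seeded 18 h before at 37 C/5% CO2. Calcium signal is read as fluorescence intensity at 1 s intervals for 3 min.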
On the technique in general: Calcium assays in cells follow changes in intracellular calcium, usually with a dye or a luminescent sensor.

For test [4], the target named is KiSS-1 receptor (Homo sapiens) (UniProt Q969F8). Nature of the test: Human kisspeptin (KISS1R) small molecule agonists, calcium flux assay in KISS1R-HEK293 cells (AID 1920064; active = well fitted curve in the direction sought with a large enough effect in the repeat runs; an effect the other way counts as inactive or inconclusive). The essentials:
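Cell line: HEK293, stable human KISS1R. Dye loading 1 h at 37 C after 18 h culture. Read: kinetic fluorescence, 480/540 nm, 3 min at 1 s intervals.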

The nature of test [5]: G protein-coupled receptor (GPCR) small molecule agonists, calcium flux assay: HEK293 wild type cell line counter screen (AID 1920065). The essentials:
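Tox21 10K compounds, 15 concentrations each in triplicate, pin-transferred in DMSO onto dye-loaded cells; kinetic read at 480/540 nm for 3 min, 1 s intervals.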

Test [6] in a line: p53 small molecule agonists, cell-based qHTS assay with human liver microsomes (AID 1963577). The essentials: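 p53RE-bla reporter cells were pre-incubated 5 h at 37 C, then treated with compounds plus human liver microsomes (0.5 mg/mL final) and NADPH (0.5 mg/mL final) for 16 h at 37 C. Beta-lactamase activity was read by LiveBLAzer fluorescence after 2 h at room temperature.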

The nature of test [7]: p53 small molecule agonists, cell-based qHTS assay with rat liver microsomes (AID 1963578). In a few lines: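 p53RE-bla cells were exposed to compounds together with rat liver microsomes (0.5 mg/mL final) and NADPH (0.5 mg/mL final) for 16 h at 37 C, then read by LiveBLAzer beta-lactamase fluorescence after 2 h at room temperature.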
Test [8] in a line: p53 small molecule agonists, cell-based qHTS assay with human liver microsomes: qHTS cell viability counter screen (AID 1963579). Note: nearly all actives have a fitted effect of over 45% in size. The essentials:
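p53RE-bla cells (4,000/well) were pre-incubated 5 h at 37 C, then given compounds in DMSO plus human liver microsomes (0.5 mg/mL final) and NADPH (0.5 mg/mL final) for 16 h at 37 C. Viability was read by CellTiter-Glo luminescence.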

A short description of test [9]: p53 small molecule agonists, cell-based qHTS assay with rat liver microsomes: qHTS cell viability counter screen (AID 1963580). Note: nearly all actives have a fitted effect of over 45% in size. Note: potency is the fitted concentration of half-maximal effect. In a few lines: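 Luminescent ATP readout (CellTiter-Glo, 30 min at room temperature) reports viability of p53RE-bla HCT-116 cells after 16 h at 37 C with test compounds under metabolic activation by rat liver microsomes and NADPH at 0.5 mg/mL final each.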

In test [10] the target is 5-hydroxytryptamine receptor 2A (Homo sapiens) (UniProt P28223). Kind of test: 5-hydroxytryptamine receptor 2A (HTR2A) small molecule antagonists, cell-based qHTS assay (AID 1963586). Note: nearly all actives have a fitted effect of over 45% in size. The essentials: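 CHO cells stably expressing human HTR2A were plated for 18 h at 37 C, then loaded with calcium dye for 1 h. Compounds were preincubated 5 min at room temperature before DOI (4 nM solution) was added. Kinetic fluorescence was read for 3 min.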

The target is the same in test [11]. Kind of test: 5-hydroxytryptamine receptor 2A (HTR2A) small molecule agonists, cell-based qHTS assay (AID 1963587). Note: nearly all actives have a fitted effect of over 30% in size. The essentials:
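HTR2A-CHO cells, plated 18 h at 37 C/5% CO2, dye-loaded 1 h at 37 C; compounds in DMSO added by pin tool (agonist mode). Intracellular calcium flux read as kinetic fluorescence on FDSS over 2 min at 1 s intervals.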

Test [12] addresses Muscarinic acetylcholine receptor M1 (Homo sapiens) (UniProt P11229). Kind of test: Cholinergic receptor muscarinic 1 (CHRM1) small molecule antagonists, cell-based qHTS assay (AID 1963588). Note: nearly all actives have a fitted effect of over 40% in size. In a few lines:
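Compounds were tested at 15 concentrations in three independent runs. Dye-loaded CHRM1-CHO cells were exposed 5 min at room temperature before stimulation by acetylcholine added at 50nM. Intracellular calcium was read kinetically on FDSS for 3 min.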

Test [13] shares this target. Kind of test: Cholinergic receptor muscarinic 1 (CHRM1) small molecule agonists, cell-based qHTS assay (AID 1963589). Note: nearly all actives have a fitted effect of over 35% in size. The essentials: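 Homogeneous fluorescence calcium flux, agonist mode. Human M1-expressing CHO cells; compound dosed at 15 concentrations, three independent runs; signal sampled every 1 sec.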
Test [14] can be described thus: cAMP Responsive Elements (CRE) small molecule agonists, cell-based qHTS assay (AID 1963590). The essentials: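 HEK 293T cells stably bearing CRE-bla were plated at 2,000 cells per well and rested 18 h. Compounds, positive controls or DMSO were added for 3 h at 37 C. LiveBLAzer B/G substrate was then loaded for 2 h at room temperature.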
A short description of test [15]: cAMP Responsive Elements (CRE) small molecule antagonists, cell-based qHTS assay (AID 1963591; active = well fitted inhibition curve with a large enough effect in the signal ratio in the repeat runs, not every such curve was filed as active; the % refers to the signal ratio). In a few lines:
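First, CRE-bla HEK293T cells settled 18 h at 37 C. Next, compound and 0.25 uM final NKH477 were applied for 3 h. Last, LiveBLAzer B/G substrate was loaded for 2 h at room temperature.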

The target of test [16] is Beta-2 adrenergic receptor (Homo sapiens) (UniProt P07550). Kind of test: Adrenergic beta2 receptor (ADRB2) small molecule antagonists, cell-based qHTS assay (AID 1963592). Note: series mostly up to about 92 µM; nearly all actives have a fitted effect of over 50% in size. In a few lines: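 Assay format: CHO-ADRB2 cells, 18-20hr seeding at 37C/5% CO2, then compound plus 1nM isoproterenol agonist mix for 0.5hr RT. Homogeneous time-resolved fluorescence cAMP detection after 1hr, expressed as 665/615 nm ratio.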

In test [17] the target is D(2) dopamine receptor (Homo sapiens) (UniProt P14416). Nature of the test: Dopamine D2 receptor (DRD2) small molecule agonists, cell-based qHTS assay (AID 1963594). Note: nearly all actives have a fitted effect of over 35% in size. The essentials: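 HEK293 cells stably expressing DRD2 were cultured 24 h at 37 C, then given Ro20-1724 (0.1 mM final) and compounds for 10 min at room temperature. NKH477 (200nM) was then added for 30 min. cAMP was read by HTRF.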

Test [18] shares this target. Nature of the test: Dopamine D2 receptor (DRD2) small molecule antagonists, cell-based qHTS assay (AID 1963595; active = well fitted inhibition curve with a large enough effect in the signal ratio in the repeat runs, with a control signal flat; the % refers to the signal ratio). The essentials:
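Cells were plated and grown for 24 h at 37 °C. Ro20-1724 (0.1 mM final) went in first, then compound for 10 min. NKH477 (200 nM) with quinpirole (12 nM) followed for 30 min at RT, then HTRF detection reagents for 1 h.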

Test [19] in a line: p53 small molecule agonists, cell-based qHTS assay: qHTS cell viability counter screen (AID 1963581). Note: nearly all actives have a fitted effect of over 45% in size. In a few lines:
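ATP content measured by luminescence in HCT-116 p53RE-bla cells treated 16 h at 37 C, same wells as the reporter screen.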

The target of test [20] is Beta-2 adrenergic receptor (Homo sapiens) (UniProt P07550). Nature of the test: Adrenergic beta2 receptor (ADRB2) small molecule agonists, cell-based qHTS assay (AID 1963593).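 Note: CHO cells stably overexpressing human ADRB2.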 In a few lines: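 CHO cells stably over-expressing ADRB2 were plated overnight at 37C, then dosed with compounds plus a stimulation mix containing 100uM IBMX and 25uM Ro-20-1724 for 0.5hr at room temperature. cAMP was measured by HTRF competition, 1hr.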

Sequence of 5-hydroxytryptamine receptor 2A (Homo sapiens) (P28223 whole entry, looked up): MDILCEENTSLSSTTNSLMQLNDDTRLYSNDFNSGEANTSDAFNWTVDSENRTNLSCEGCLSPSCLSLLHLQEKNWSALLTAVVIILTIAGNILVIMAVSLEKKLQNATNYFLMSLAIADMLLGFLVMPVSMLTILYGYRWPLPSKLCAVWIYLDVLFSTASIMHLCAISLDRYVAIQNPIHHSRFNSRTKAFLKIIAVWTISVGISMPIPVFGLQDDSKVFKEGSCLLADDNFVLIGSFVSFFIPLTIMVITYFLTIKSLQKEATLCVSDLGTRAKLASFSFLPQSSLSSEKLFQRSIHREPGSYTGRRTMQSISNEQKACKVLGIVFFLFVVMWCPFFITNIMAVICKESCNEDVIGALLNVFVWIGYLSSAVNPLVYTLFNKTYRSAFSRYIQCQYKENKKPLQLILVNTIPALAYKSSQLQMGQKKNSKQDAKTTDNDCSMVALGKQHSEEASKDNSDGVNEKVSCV
Sequence of Beta-2 adrenergic receptor (Homo sapiens) (P07550 whole entry, looked up): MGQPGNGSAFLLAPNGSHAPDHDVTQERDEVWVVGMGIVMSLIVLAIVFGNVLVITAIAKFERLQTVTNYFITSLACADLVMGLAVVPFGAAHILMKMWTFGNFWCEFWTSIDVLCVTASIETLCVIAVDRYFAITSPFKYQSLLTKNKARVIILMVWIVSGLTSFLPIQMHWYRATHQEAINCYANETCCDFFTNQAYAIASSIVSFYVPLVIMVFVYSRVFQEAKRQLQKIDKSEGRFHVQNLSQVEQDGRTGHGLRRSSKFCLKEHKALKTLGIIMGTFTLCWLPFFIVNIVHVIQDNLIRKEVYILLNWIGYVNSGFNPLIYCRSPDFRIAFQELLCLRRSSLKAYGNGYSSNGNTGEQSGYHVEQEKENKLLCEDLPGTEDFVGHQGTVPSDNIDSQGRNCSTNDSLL
Sequence of Gonadotropin-releasing hormone receptor (Homo sapiens) (P30968 whole entry, looked up): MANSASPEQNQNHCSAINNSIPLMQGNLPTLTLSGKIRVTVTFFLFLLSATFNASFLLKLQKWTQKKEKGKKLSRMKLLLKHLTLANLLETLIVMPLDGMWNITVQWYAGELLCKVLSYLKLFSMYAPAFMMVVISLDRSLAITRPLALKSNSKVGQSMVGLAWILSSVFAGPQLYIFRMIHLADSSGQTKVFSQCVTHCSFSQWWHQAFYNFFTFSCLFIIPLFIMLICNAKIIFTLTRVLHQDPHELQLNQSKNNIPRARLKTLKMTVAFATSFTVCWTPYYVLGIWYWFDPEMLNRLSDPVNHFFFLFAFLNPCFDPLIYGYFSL
Sequence of D(2) dopamine receptor (Homo sapiens) (P14416 whole entry, looked up): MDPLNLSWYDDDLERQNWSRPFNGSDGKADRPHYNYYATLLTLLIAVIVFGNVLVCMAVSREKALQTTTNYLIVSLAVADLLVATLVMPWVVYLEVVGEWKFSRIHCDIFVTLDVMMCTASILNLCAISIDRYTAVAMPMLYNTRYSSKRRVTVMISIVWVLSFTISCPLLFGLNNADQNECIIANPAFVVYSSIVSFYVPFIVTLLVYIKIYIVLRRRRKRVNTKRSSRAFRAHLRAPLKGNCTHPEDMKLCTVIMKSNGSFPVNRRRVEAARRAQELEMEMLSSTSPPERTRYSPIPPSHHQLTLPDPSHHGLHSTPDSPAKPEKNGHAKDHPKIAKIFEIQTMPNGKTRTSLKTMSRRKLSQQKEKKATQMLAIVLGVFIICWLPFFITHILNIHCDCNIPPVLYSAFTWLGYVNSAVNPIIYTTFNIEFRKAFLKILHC
Sequence of Muscarinic acetylcholine receptor M1 (Homo sapiens) (P11229 whole entry, looked up): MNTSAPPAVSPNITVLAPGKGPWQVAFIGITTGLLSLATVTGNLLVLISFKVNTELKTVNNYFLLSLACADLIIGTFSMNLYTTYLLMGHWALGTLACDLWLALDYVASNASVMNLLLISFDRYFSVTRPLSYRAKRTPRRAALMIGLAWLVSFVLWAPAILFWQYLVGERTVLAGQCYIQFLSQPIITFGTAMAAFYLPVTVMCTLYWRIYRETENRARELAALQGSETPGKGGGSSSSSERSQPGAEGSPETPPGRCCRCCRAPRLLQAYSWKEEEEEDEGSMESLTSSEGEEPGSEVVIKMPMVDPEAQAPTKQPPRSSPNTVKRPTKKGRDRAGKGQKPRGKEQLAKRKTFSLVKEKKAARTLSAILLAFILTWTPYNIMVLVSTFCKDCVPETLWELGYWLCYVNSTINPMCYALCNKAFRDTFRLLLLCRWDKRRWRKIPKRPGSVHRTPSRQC
Sequence of KiSS-1 receptor (Homo sapiens) (Q969F8 whole entry, looked up): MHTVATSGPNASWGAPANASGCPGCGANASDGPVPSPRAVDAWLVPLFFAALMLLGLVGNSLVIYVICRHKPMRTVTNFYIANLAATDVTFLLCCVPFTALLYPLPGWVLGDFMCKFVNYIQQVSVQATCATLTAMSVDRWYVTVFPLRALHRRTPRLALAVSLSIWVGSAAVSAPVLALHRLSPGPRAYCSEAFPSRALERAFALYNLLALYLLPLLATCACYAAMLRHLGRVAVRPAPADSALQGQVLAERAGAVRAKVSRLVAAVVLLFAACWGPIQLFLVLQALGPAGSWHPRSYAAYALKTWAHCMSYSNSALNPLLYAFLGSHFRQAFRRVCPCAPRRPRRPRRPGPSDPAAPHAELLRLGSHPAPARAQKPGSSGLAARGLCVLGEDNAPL

Consider `CCCCCCCCCCCCCCCCCC#N`, for which the Potency result in test [1], in test [2], in [3], in [6], in [7] and in test [8] was “inactive” each time. Moreover, the Potency entry in test [10], in [11], in test [12], in [13], in test [14] and in test [15] was “inactive” throughout. The Potency entry in test [16], in [17] and in test [18] was “inactive” in each case. For the same molecule, the outcome in [4] and in [5] was inactive. In addition, in [9], the Potency was 1650 nM (active).
Take `Cc1cscn1`: the Potency result in test [1], in test [2], in test [3], in test [6], in test [7] and in test [8] was “inactive” in each case. In addition, the Potency result in [9], in test [10], in test [11], in [12], in [13] and in test [14] was “inactive” each time. Also, the Potency entry in test [15], in test [16], in [17] and in test [18] was “inactive” each time. Also, the outcome in test [4] and in test [5] was inactive.
For the molecule `CCc1ccc(C(=O)C(C)CN2CCCCC2)cc1` (configuration not stated), the Potency result in [1], in test [2], in [3], in [6], in test [7] and in test [8] was “inactive” each time. Also, the Potency result in test [9], in test [19], in test [14], in [16], in [20] and in [17] was “inactive” each time. The result in test [4] and in test [5] was inactive.
In the case of `CC(=O)c1ccc(Cl)c(Cl)c1Cl`, the Potency result in test [1], in [2], in [3], in test [6], in test [7] and in test [8] was “inactive” each time. Also, the Potency entry in test [9], in test [10], in [11], in test [12], in test [13] and in test [14] was “inactive” in each case. Also, the Potency result in test [15], in [16], in test [17] and in [18] was “inactive” throughout. Also, the result in [4] and in [5] was inactive.
In the case of `CCOC(=O)NNc1ccc(N(CC)CC(C)O)nn1` (configuration not stated), the Potency entry in test [1], in test [2], in test [3], in test [6], in test [7] and in [8] was “inactive” in each case. In addition, the Potency result in test [9], in [10], in test [11], in [12], in test [13] and in test [14] was “inactive” each time. Moreover, the Potency result in [15], in [16], in test [20], in [17] and in [18] was “inactive” each time. Besides, the result in [4] and in [5] was inactive.
